# Reference: the supplement of paper PMC6522484
# ± gives the standard deviation of the averaged measurements.
# Assays:
# DLD1 [1] = assay: cell viability (CellTiter-Glo) relative to plate median (fraction of plate median); higher = more viable cells; conditions: 10 µM, treatment time 24 h
# In short: (§1)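 Reporter and viability luminescence were measured in colorectal cancer cells stably carrying lentiviral TCF/Wnt firefly luciferase reporters. The cells were exposed to kinase inhibitor library compounds at a final 10 µM for 24 h, starting 24 h after seeding in 384-well plates. Each well was normalised to the plate median (webcellHTS2, additive, no log transformation), and two independent replicates were averaged.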
# HCT116 [2] = assay: as above; conditions: 10 µM; treatment time 24 h; reporter: TCF4/Wnt
# In short: as §1
# SW480 [3] = assay: as above; conditions: 10 µM; treatment time 24 h; reporter: 7TFP
# In short: as §1
# DLD1 [4] = assay: TCF/Wnt firefly luciferase reporter signal relative to plate median (fraction of plate median); higher = higher Wnt reporter signal; conditions: 10 µM, treatment time 24 h
# In short: as §1
# HCT116 [5] = assay: as above; conditions: 10 µM; treatment time 24 h; reporter: TCF4/Wnt
# In short: as §1
# SW480 [6] = assay: as above; conditions: 10 µM; treatment time 24 h; reporter: 7TFP
# In short: as §1
SMILES,cell viability (DLD1 [1]; reporter: 7TFP),cell viability (DLD1 [1]; reporter: TCF4/Wnt),cell viability (HCT116 [2]),cell viability (SW480 [3]),TCF/Wnt firefly luciferase reporter signal (DLD1 [4]; reporter: 7TFP),TCF/Wnt firefly luciferase reporter signal (DLD1 [4]; reporter: TCF4/Wnt),TCF/Wnt firefly luciferase reporter signal (HCT116 [5]),TCF/Wnt firefly luciferase reporter signal (SW480 [6])
O=c1cc(N2CCOCC2)oc2c(-c3cccc4c3sc3ccccc34)cccc12,1.01 ± 0.083,0.964 ± 0.052,1 ± 0.094,1.04 ± 0.014,1.19 ± 0.064,1.16 ± 0.17,1.73 ± 0.64,1.1 ± 0.042
C=CC(=O)Nc1cccc(Oc2nc(Nc3ccc(N4CCN(C)CC4)cc3)ncc2Cl)c1,0.968 ± 0.045,1.045 ± 0.0071,0.894 ± 0.16,1.07 ± 0.085,0.79 ± 0.067,0.969 ± 0.12,1.18 ± 0.42,0.834 ± 0.39
COc1cc(N2CCC(N3CCN(C)CC3)CC2)ccc1Nc1ncc(Cl)c(Nc2ccccc2S(=O)(=O)C(C)C)n1,0.799 ± 0.069,0.884 ± 0.0071,0.733 ± 0.057,0.923 ± 0.054,0.909 ± 0.21,1.14 ± 0.035,1.2 ± 0.12,0.767 ± 0.057
Cn1cc(-c2ccc3nnc(Sc4ccc5ncccc5c4)n3n2)cn1,0.983 ± 0.016,0.9215 ± 0.0078,1.07 ± 0.05,0.862 ± 0.014,1.12 ± 0.16,1.19 ± 0.042,1.41 ± 0.17,1.02 ± 0.052
Cn1cnc(N)c2ncnc1-2 [3-Methyladenine],1.07 ± 0.078,1.11 ± 0.12,1.13 ± 0.014,0.867 ± 0.1,1.17 ± 0.13,1.12 ± 0.11,1.03 ± 0.066,0.733 ± 0.24
CCOc1ccn(-c2ccc(F)cc2)c(=O)c1C(=O)Nc1ccc(Oc2ccnc(N)c2Cl)c(F)c1,0.97 ± 0.071,0.971 ± 0.056,1.16 ± 0.014,0.991,0.983 ± 0.12,0.893 ± 0.12,1.19 ± 0.23,0.978 ± 0.031
CN(C)C1CCN(C(=O)c2ccc(NC(=O)Nc3ccc(-c4nc(N5CCOCC5)nc(N5CCOCC5)n4)cc3)cc2)CC1,1.1 ± 0.17,1.05 ± 0.081,0.649 ± 0.051,1.17 ± 0.05,0.947 ± 0.076,0.933 ± 0.073,0.611 ± 0.23,0.958 ± 0.1
Cc1ccc(NC(=O)c2ccc(CN3CCN(C)CC3)cc2)cc1Nc1nccc(-c2cccnc2)n1 [Imatinib (Gleevec)],1.05 ± 0.099,1.035 ± 0.0071,0.993 ± 0.024,0.986 ± 0.011,1.65 ± 0.057,1.55 ± 0.11,1.42 ± 0.23,1.39 ± 0.22
CCN1CCN(Cc2ccc(-c3cc4c(N[C@H](C)c5ccccc5)ncnc4[nH]3)cc2)CC1,0.92 ± 0.15,0.999 ± 0.1,0.938 ± 0.0014,1.115 ± 0.0071,0.905 ± 0.011,0.852 ± 0.22,1.08 ± 0.085,1.24 ± 0.057
CC1(COc2ccc3c(c2)ncn3-c2ccc3cccc(N4CCC(N)CC4)c3n2)COC1,0.975 ± 0.02,1.14 ± 0.11,0.536 ± 0.13,1.02 ± 0.014,1.48 ± 0.25,1.73 ± 0.064,0.288 ± 0.11,1.64 ± 0.014
COc1ccc(-c2ccc3ncc4c(c3c2)n(-c2ccc(N3CCNCC3)c(C(F)(F)F)c2)c(=O)n4C)cn1,0.0998 ± 0.065,0.116 ± 0.084,0.0311 ± 0.011,0.273 ± 0.18,0.0479 ± 0.0086,0.0791 ± 0.014,0.0387 ± 0.017,0.148 ± 0.14
COc1cc2nccc(Oc3ccc(NC(=O)NC4CC4)c(Cl)c3)c2cc1C(N)=O [E7080 (Lenvatinib)],1.07 ± 0.085,0.932 ± 0.069,1.06 ± 0.11,0.966 ± 0.062,1.44 ± 0.078,1.2 ± 0.05,1.31 ± 0.3,0.927 ± 0.34
NC(=O)Nc1cc(-c2cccc(F)c2)sc1C(=O)N[C@H]1CCCNC1,0.645 ± 0.073,0.679 ± 0.04,0.293 ± 0.12,0.838 ± 0.13,0.667 ± 0.19,0.829 ± 0.15,0.436 ± 0.15,0.982 ± 0.14
Clc1ccc(C2(c3ccc(-c4cn[nH]c4)cc3)CCNCC2)cc1,1.01 ± 0.025,1.08 ± 0.028,1.03 ± 0.13,1.15 ± 0.057,1.13 ± 0.13,0.883 ± 0.11,0.871 ± 0.024,1.33 ± 0.021
COc1cc2nccc(Oc3ccc(NC(=O)C4(C(=O)Nc5ccc(F)cc5)CC4)cc3)c2cc1OC [XL-184 free base (Cabozantinib)],1 ± 0.08,1.02 ± 0.05,1.095 ± 0.0071,0.9465 ± 0.0035,1.14 ± 0.14,0.846 ± 0.078,1.05 ± 0.23,1.03 ± 0.1
COc1cccc2cc(-c3nc([C@H]4CC[C@H](C(=O)O)CC4)n4ncnc(N)c34)[nH]c12,1.03 ± 0.093,1.02 ± 0.056,0.816 ± 0.0042,1.19 ± 0.11,0.442 ± 0.061,0.449 ± 0.098,0.6105 ± 0.00071,0.83 ± 0.069
CC(C)CC(=O)Nc1n[nH]c2c1CN(C(=O)C1CCN(C)CC1)C2(C)C,1.07 ± 0.028,1.27 ± 0.15,0.793 ± 0.13,1.32 ± 0.071,1.33 ± 0.26,2.31 ± 0.37,0.193 ± 0.053,0.836 ± 0.064
NCC(=O)Nc1ccc(-n2nc(C(F)(F)F)cc2-c2ccc3c(ccc4ccccc43)c2)cc1,0.883 ± 0.098,0.998 ± 0.14,0.833 ± 0.13,0.678 ± 0.46,1.09 ± 0.085,1.31 ± 0.34,0.606 ± 0.18,1.3 ± 0.057
CCC[C@H](NC(=O)/C(C#N)=C/c1cccc(Br)n1)c1ccccc1,0.421 ± 0.17,0.532 ± 0.038,0.13 ± 0.066,0.826 ± 0.11,0.0449 ± 0.0065,0.0661 ± 0.016,0.0353 ± 0.0076,0.037 ± 0.0048
